In the library only some 2.8% were active in any assay of this set; here they are far more common.
SENP8 block-1 = SENP8 (human) protease inhibition | Q96LD8 | recombinant SENP8, Nedd8 substrate fluorescence | inhibition, % at 20 µM | 0.64% of 360,000 active | AID 602440; in the data active means inhibition mostly above about 40%, no sharp cut-off; inactive means mostly below about 27%
Platelet DG rel = platelet dense granule release activity | human platelet-rich plasma, SFLLRN dense granule ATP release, luminescence | inhibition, %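 (compounds screened at 7.5 µM in platelet-rich plasma)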 | 0.22% of 300,000 active | AID 1663;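 active means mean replicate score, as percent of positive control, at or above 50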
HSP90 refold inh = blocks HSP90-mediated luciferase refolding in reticulocyte lysate; 0.91% of 290,000 active; Rabbit reticulocyte lysate, luciferase refolding luminescence, 3 h; inhibition, % at 5.6 µM;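 active means inhibition above the screen-wide mean plus 3 SD, computed separately per campaign, cut at about 16% in these data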;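 further: 0% = DMSO wells and 100% = 60 µM geldanamycin wells; inhibitors lower the luminescence because luciferase stays unfolded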
SENP7 block = SENP7 protease inhibition. Q9BQF6. 1.5% of 330,000 active. recombinant SENP7, Z-RLRGG-aminoluciferin luminescence, 40 min. inhibition, % at 5 µM;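 active means inhibition above about 50% at the single test dose, limit read from the data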;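 further: plate controls were DMSO with enzyme for no effect and no enzyme buffer wells for full effect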
SENP6 inh = SENP6 protease inhibition; inhibition, % at 10 µM; Q9GZR1; Recombinant SENP6 catalytic domain, aminoluciferin luminescence; 1.8% of 330,000 active; AID 2599;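 active means inhibition above about 50% at the single tested dose, limit read from the data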;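 further: plate controls were DMSO wells with enzyme for no effect and DMSO wells lacking enzyme for full effect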
Target sequence (Q9GZR1 628-1112 limits assumed): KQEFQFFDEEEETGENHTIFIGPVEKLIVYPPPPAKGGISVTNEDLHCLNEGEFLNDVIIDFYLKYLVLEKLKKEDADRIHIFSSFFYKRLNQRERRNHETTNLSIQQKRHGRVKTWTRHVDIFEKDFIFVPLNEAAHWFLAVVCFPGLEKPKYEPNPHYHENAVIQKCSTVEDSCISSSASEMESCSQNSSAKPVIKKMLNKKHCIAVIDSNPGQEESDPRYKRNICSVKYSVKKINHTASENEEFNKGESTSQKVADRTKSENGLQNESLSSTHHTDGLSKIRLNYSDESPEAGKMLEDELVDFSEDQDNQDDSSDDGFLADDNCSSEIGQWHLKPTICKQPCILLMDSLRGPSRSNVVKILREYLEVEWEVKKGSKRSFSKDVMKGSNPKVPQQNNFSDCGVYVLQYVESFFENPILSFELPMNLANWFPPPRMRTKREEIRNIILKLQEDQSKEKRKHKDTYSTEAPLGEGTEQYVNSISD
SENP8 block-2 = SENP8 protease inhibition; Q96LD8; purified SENP8, Z-RLRGG-aminoluciferin cleavage, luminescence; inhibition, % at 10 µM; 1.2% of 330,000 active; in the data active means inhibition above about 50%
HSP90 confirm = confirmation of HSP90 inhibitors; rabbit reticulocyte lysate, luciferase refolding luminescence, 3 h; 64% of 2,300 active; shares compounds with HSP90 refold inh; inhibition, % at 5.9 µM; AID 1846; in the data active means inhibition above about 18%;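 further: 0% = vehicle wells and 100% = reference inhibitor wells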
luciferase ctr = firefly luciferase inhibition, HSP90 counter-screen. purified native firefly luciferase, luminescence. 48% of 2,300 active. shares compounds with HSP90 refold inh. AID 1847. inhibition, % at 5.9 µM;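 active means inhibition above the mean inhibition of all tested sample wells plus 3 SD, cut at about 10% in these data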;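 further: 0% = DMSO with luciferase and 100% = wells lacking luciferase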
SENP8 confirm = confirmation of human SENP8 protease inhibitors. 40% of 6,200 active. AID 488912. inhibition, % at 12.5 µM. Recombinant SENP8, Z-RLRGG-aminoluciferin luminescence, 60 min. shares compounds with SENP7 block;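 active means mean inhibition across replicates above about 50%, limit read from the data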
SENP6 confirm = human SENP6 inhibition, confirmed; 58% of 6,200 active; shares compounds with SENP7 block; inhibition, % at 12.5 µM; recombinant SENP6, Z-RLRGG-aminoluciferin luminescence
SENP7 conf = human SENP7 inhibition, confirmed; 69% of 6,200 active; AID 488917; recombinant SENP7, Z-RLRGG-aminoluciferin luminescence, 40 min; inhibition, % at 12.5 µM; shares compounds with SENP7 block
Casp3 SENP sel = caspase-3 inhibition (SENP selectivity assay) | shares compounds with SENP7 block | purified caspase-3, Z-DEVD-aminoluciferin luminescence, 60 min | inhibition, % at 12.5 µM | 60% of 6,200 active | AID 488918;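 active means mean inhibition above about 50%, limit read from the data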;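 further: plate controls were enzyme with DMSO for no effect and wells without caspase-3 for full effect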
Target sequence (P42574 28-227 limits assumed): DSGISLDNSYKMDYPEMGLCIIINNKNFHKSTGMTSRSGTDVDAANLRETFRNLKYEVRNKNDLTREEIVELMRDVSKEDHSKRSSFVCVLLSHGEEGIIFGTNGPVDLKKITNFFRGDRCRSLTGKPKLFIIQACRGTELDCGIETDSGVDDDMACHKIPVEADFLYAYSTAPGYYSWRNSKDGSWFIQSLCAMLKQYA
SENP luc ctr = counter-screen for SENP inhibitors: luminescence interference. shares compounds with SENP7 block. Pre-incubated SENP8/Z-RLRGG-aminoluciferin, luciferase luminescence interference. inhibition, % at 12.5 µM. 39% of 6,200 active;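 active means mean inhibition above about 50% when retested at one dose, limit read from the data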;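 further: plate controls were DMSO wells with completed reaction for no effect and substrate without enzyme for full effect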
* = called active by the depositor; . = no result given.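 How the source made its calls, unless noted: active means mean inhibition above about 50% in the one-dose retest (limit read from the data); inactive means the rest.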

SMILES | SENP8 block-1 | Platelet DG rel | HSP90 refold inh | SENP7 block | SENP6 inh | SENP8 block-2 | HSP90 confirm | luciferase ctr | SENP8 confirm | SENP6 confirm | SENP7 conf | Casp3 SENP sel | SENP luc ctr
Cc1ccc(-c2cc(C(=O)N3CCOCC3)no2)cc1 | 10 | -11 | 62* | 58* | 61* | 45 | 68* | 57* | 53* | 50 | 82* | 81* | 55*
CN1CCN(C2CN(C3CCCCC3)S(=O)(=O)C2)CC1 (stereo unspecified) | 9 | . | . | . | . | . | . | . | . | . | . | . | .
O=C(O)c1cc(N/N=C/C(Cl)=C/c2ccccc2)ccc1Cl | -36 | 1 | 48* | 89* | 88* | 96* | 89* | 80* | 98* | 99* | 101* | 38 | 97*
COc1cc(/C=C/C(=O)O)cc(S(=O)(=O)Nc2ccc3c(c2)CCC3)c1OC | 6 | 11 | -6 | 1 | -24 | -6 | . | . | . | . | . | . | .
CCCN(C(=O)/C=C/c1ccc(S(=O)(=O)N(CC)CC)cc1)C1CCS(=O)(=O)C1 (stereo unspecified) | 4 | . | . | 0 | -6 | 11 | . | . | . | . | . | . | .
COc1ccc(C(=O)COc2cccc(NC(=O)c3ccco3)c2)cc1 | 5 | -2 | 2 | -11 | -23 | -6 | . | . | . | . | . | . | .
COC(=O)/C(=C/Nc1ccccc1)[N+](=O)[O-] | 3 | -6 | -2 | -7 | -7 | 1 | . | . | . | . | . | . | .
Cc1ccccc1-c1cnn(-c2cccc([N+](=O)[O-])c2)c1N | 11 | -1 | -1 | 3 | -4 | 15 | . | . | . | . | . | . | .
Cc1cc(NCc2ccccn2)nc2ccccc12 | -115 | 14 | 4 | 2 | 1 | 5 | . | . | . | . | . | . | .
C=CCn1c2ccccc2c(=O)c2cc(C#CC3(O)CCCCC3)ccc21 | -454 | -4 | 19* | 43 | 76* | 71* | 27* | 5 | 9 | 79* | 93* | 60* | -4
NC(=O)c1ccc(NC(=O)c2ccc3c(c2)OCO3)cc1 | 12 | -7 | -2 | 46 | 9 | 0 | . | . | . | . | . | . | .
Cc1nnc(SCC(=O)Nc2sccc2C#N)s1 | -3 | 12 | 0 | -5 | 12 | 3 | . | . | . | . | . | . | .
O=C(/C=C/Nc1ccccc1Br)c1ccccn1 | -31 | 54* | 87* | 100* | 97* | 96* | 98* | 94* | 2 | 100* | 103* | 97* | 89*
CCOc1cccc(/C=N/NC(=S)Nc2ccccc2[N+](=O)[O-])c1O | 23 | -14 | 75* | 79* | 31 | 47 | 71* | 34* | 28 | 55* | 37 | 26 | 7
COc1ccc(/C=N/NC(=O)c2sccc2C)c2ccccc12 | -323 | -1 | . | 0 | -10 | -21 | . | . | . | . | . | . | .
Cc1ccc(S(=O)(=O)N[C@H](C(=O)N2CCC(C(=O)NCC(=O)O)CC2)C(C)C)cc1 | 18 | -5 | 1 | -3 | -9 | -13 | . | . | . | . | . | . | .
Cc1ccc(-c2cnc3ccccc3n2)cc1C | -49 | 20 | 29* | 98* | 94* | 95* | 64* | 58* | 97* | 100* | 103* | 96* | 48
CCOc1cc2c(C#N)c(N3CCNCC3)nc(N)c2c(N)n1 | -326 | -6 | 3 | 47 | 88* | 37 | . | . | -8 | -4 | -8 | 2 | 1
CC(/C=N/NC(=O)Cc1cccs1)=C\c1ccccc1 | 27 | -8 | -2 | 3 | -12 | -15 | . | . | . | . | . | . | .
Cc1ccc(C(=O)O/N=C(\N)c2ccccn2)c(Cl)c1 | 8 | 76* | 94* | 99* | 96* | 96* | 96* | 91* | 98* | 99* | 102* | 98* | 98*
Cc1csc(NC(=O)c2cc3c(s2)CCCCC3)n1 | -57 | 26 | 61* | 98* | 92* | 94* | 79* | 77* | 96* | 97* | 101* | 92* | 89*
Cc1ccc2nc(-c3ccc(N)cc3)sc2c1 | -459 | 23 | 50* | 98* | 95* | 95* | 69* | 66* | 96* | 98* | 102* | 92* | 45
COc1ccc(NC(=O)C2CCCN2S(=O)(=O)c2cccs2)c([N+](=O)[O-])c1 (stereo unspecified) | 24 | 22 | . | -5 | -1 | -1 | . | . | . | . | . | . | .
O=C(COc1ccc2c(c1)OCO2)Nc1nccs1 | 8 | 18 | 37* | 95* | 96* | 90* | 53* | 36* | 95* | 95* | 102* | 97* | 93*
COc1ccc(-c2nsc3c(N4CCCC4)ncnc23)cc1 | -274 | 11 | 29* | 74* | 52* | 15 | 60* | 42* | 38 | 34 | 51* | 58* | 17
SMILES | SENP8 block-1 | Platelet DG rel | HSP90 refold inh | SENP7 block | SENP6 inh | SENP8 block-2 | HSP90 confirm | luciferase ctr | SENP8 confirm | SENP6 confirm | SENP7 conf | Casp3 SENP sel | SENP luc ctr
C=Cn1cc(CNC[C@H]2O[C@@H](n3ccc(N)nc3=O)[C@H](O)[C@@H]2O)c(C)n1 | 27 | . | . | . | . | . | . | . | . | . | . | . | .
O=C(c1cc(-c2ccc3c(c2)OCO3)on1)N1CCCCC1 | -10 | 8 | 36* | 72* | 78* | 66* | 58* | 55* | 34 | 74* | 93* | 68* | 8
CCONc1ncnc2nonc12 | 0 | -4 | -1 | 2 | -13 | -6 | . | . | . | . | . | . | .
COCCNC(=O)C[C@H]1C[C@H]2c3cc(NS(=O)(=O)c4ccc(F)cc4)ccc3O[C@H]2[C@H](CO)O1 | 9 | . | . | . | . | . | . | . | . | . | . | . | .
COC(=O)c1ccc(OC(=O)c2ccco2)cc1 | 13 | -2 | 2 | 2 | -7 | -4 | . | . | . | . | . | . | .
Cc1ccc(NC(=O)CSc2nnc(C)n2C2CC2)cc1S(=O)(=O)N1CCOCC1 | 12 | . | . | -1 | -5 | 11 | . | . | . | . | . | . | .
c1ccc(-c2nc3cc4ccccc4cc3[nH]2)nc1 | -319 | 48 | 26* | 100* | 99* | 94* | 72* | 66* | 96* | 97* | 100* | 96* | 94*
O=C(Nc1ccc(N2CCCCCC2)cc1)c1ccccc1Cl | 14 | 0 | 0 | -2 | 21 | 24 | . | . | . | . | . | . | .
